From PubChem BioAssay (Tox21)
Inconclusive results are not listed. A call without a number means that no potency is given here. The source made the active and inactive calls. Calls follow the shape of the full dose curve.

Biological target: Thyrotropin receptor (Homo sapiens) (UniProt P16473)
Assay: qHTS assay to identify small molecule antagonists of the thyroid stimulating hormone receptor (TSHR) signaling pathway (AID 1259385); also: nearly all actives have a fitted effect of over 20% in size
Conditions: TSHR-HEK293 cAMP HTRF, TSH-stimulated antagonist mode; series mostly up to 92.4 µM
Excerpt: U.S. Tox21 Program National Center for Advancing Translational Sciences [NCATS] NIH Chemical Genomics Center [NCGC] U.S. Environmental Protection Agency [EPA] National Institutes of Environmental Health Sciences [NIEHS] National Toxicology Program [NTP] U.S. Food and Drug Administration [FDA] Tox21 Assay Overview: TSHR is the receptor for thyrotropin (thyroid stimulating hormone or TSH), a member of the glycoprotein hormone family. TSH is released by the anterior pituitary gland and is the main regulator of thyroid gland growth and development. Upon binding circulating thyrotropin, a G-protein signal cascade activates adenylyl cyclase and […] cAMP concentration is increased. cAMP is a key second messenger involved extensively in cellular signal transduction pathways associated with the majority of G-protein coupled receptors (GPCRs). The activation of these GPCRs by neurotransmitters, lipids, nucleotides, peptides and hormones results in the activation or the inhibition of plasma membrane-bound adenylate cyclase through heterotrimeric G-proteins. A cell-based TSHR assay can be used to screen chemical compounds that modulate TSHR either in agonist or antagonist mode.
Tox21 Assay Protocol Summary: TSHR-Hek293 cells were dispensed at 800 cells/4uL/well in 1536-well white plates using a Multidrop dispenser. After the assay plates were incubated at a 37C/5% CO2 incubator for 18 hrs, 23 nL of compounds dissolved in DMSO, positive controls or DMSO only was transferred to the assay plate by a pin tool, followed by 1 ul medium containing Ro20-1724. For the antagonist mode screening, 1 uL of TSH was added on the top of the cell/compound mixtures to achieve a final agonist concentration of 1.5 ng/mL. After 30 min of incubation at room temperature, 2.5 ul/well of cAMP-d2 and 2.5 ul/well of anti-cAMP-cryptate were added respectively into the assay plates using a Flying Reagent Dispenser. The plates were incubated at room temperature for 1 hr. The fluorescence intensity in the plates was measured using an Envision plate reader. Each test compound was measured at 15 concentrations and in triplicates.
Potency is read from the fitted curve at half-maximal effect.

Thyrotropin receptor (Homo sapiens), sequence (P16473 whole entry, looked up): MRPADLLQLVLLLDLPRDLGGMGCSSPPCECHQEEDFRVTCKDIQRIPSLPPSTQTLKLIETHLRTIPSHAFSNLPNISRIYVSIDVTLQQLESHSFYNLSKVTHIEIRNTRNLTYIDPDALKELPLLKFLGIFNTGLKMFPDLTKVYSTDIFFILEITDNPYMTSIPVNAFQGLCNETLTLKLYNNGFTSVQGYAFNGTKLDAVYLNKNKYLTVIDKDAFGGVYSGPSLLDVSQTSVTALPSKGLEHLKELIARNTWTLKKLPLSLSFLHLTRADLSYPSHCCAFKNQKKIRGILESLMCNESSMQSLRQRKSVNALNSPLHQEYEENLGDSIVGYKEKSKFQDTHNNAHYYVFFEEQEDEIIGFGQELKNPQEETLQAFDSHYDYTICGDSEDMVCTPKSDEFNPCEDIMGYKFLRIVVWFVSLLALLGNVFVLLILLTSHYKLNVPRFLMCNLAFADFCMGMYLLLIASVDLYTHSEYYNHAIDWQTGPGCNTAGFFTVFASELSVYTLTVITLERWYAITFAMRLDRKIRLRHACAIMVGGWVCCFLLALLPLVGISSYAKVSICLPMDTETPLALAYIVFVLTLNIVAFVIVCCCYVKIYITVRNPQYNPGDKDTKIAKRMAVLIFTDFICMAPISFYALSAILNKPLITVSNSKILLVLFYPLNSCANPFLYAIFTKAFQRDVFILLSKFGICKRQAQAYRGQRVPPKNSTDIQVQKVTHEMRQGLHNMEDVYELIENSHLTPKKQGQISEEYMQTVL

Compound | Potency
CC(C)(C)C(O)(CCc1ccc(Cl)cc1)Cn1cncn1 (stereo not given) | inactive
Cc1[nH]c(=O)n(C(C)(C)C)c(=O)c1Cl | inactive
Oc1ccccc1Cl | inactive
CCC[CH2][Sn]([Cl])([Cl])[Cl] | inactive
Clc1cccc(Cl)c1Cl | inactive
COCCl | inactive
CC(C)C#N | inactive
CC(Br)C(=O)O (stereo not given) | inactive
CC(C)N1C(=O)c2ccccc2NS1(=O)=O | inactive
COc1ccc2c3c1O[C@H]1[C@@H](O)C=C[C@H]4[C@@H](C2)N(C)CC[C@@]341 | inactive
CC(C#N)CCC#N (stereo not given) | inactive
[N-]=[N+]=[N-] | inactive
NCC(O)c1ccc(O)cc1 (stereo not given) | inactive
CCCCCCCCCCCC#N | inactive
O=[N+]([O-])c1ccc([As](=O)(O)O)cc1 | inactive
Cn1cc(-c2ccccc2)c(=O)c(-c2cccc(C(F)(F)F)c2)c1 | inactive
Nc1c(Cl)c(Cl)nc(C(=O)O)c1Cl | inactive
C#CC(C)(C)NC(=O)c1cc(Cl)cc(Cl)c1 | inactive
CCCCOC(=O)c1ccccc1C(=O)OCCCC | inactive
Cc1cc(Cl)ccc1O | inactive

Compound | Potency
CC(Oc1ccc(Cl)cc1Cl)C(=O)O (stereo not given) | inactive
O=NN1CCCCCCC1 | inactive
OC(O)C(Cl)(Cl)Cl | inactive
CCN(CC)CCO | inactive
CNC(=O)Oc1ccccc1OC(C)C | inactive
C1CC2OC2CC1C1CO1 (stereo not given) | inactive
O=NN1CCCC1 | inactive
O=S(=O)(c1ccc(Cl)cc1)c1cc(Cl)c(Cl)cc1Cl | 61.1 µM (active)
O=Cc1cccc(Oc2ccccc2)c1 | inactive
Cc1ccc(N)cc1N | inactive
c1ccc(-c2ccccc2)cc1 | inactive
C1CN2CCN1CC2 | inactive
CON(C)C(=O)Nc1ccc(Cl)c(Cl)c1 | inactive
CCCN(CCC)N=O | inactive
COC(=O)c1ccccc1N | inactive
Clc1ccc(Cl)cc1 | inactive
CN=C=S | inactive
CC(C)NC(=O)N1CC(=O)N(c2cc(Cl)cc(Cl)c2)C1=O | inactive
c1ccc(OP(Oc2ccccc2)Oc2ccccc2)cc1 | inactive
NCCc1ccc(O)cc1 | inactive
